Data as given in the supplement of paper PMC8728848.
The sample as a whole holds a higher share of the strongest signals than the screen did.

Tests used:
Assay in all cases: glycan array binding signal (z-score within array); higher = stronger binding
Settings in all cases: glycan notation: IUPAC condensed, linker removed
Fuc(a1-2)Gal(b1-4)Glc = molecular target: Fuc(a1-2)Gal(b1-4)Glc
How it was run: (§1)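 Glycan array data came from 3228 arrays in the Consortium for Functional Glycomics database, and only arrays with an available protein sequence were kept. Glycan names were put into IUPAC-condensed notation, and columns mapping to the same glycan were averaged. The binding signal is a within-array Z-score, averaged across arrays of one protein sequence run at different concentrations or buffers and across linkers. A negative Z-score can be read as non-binding.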

[1] = molecular target: Fuc(a1-2)Gal(b1-4)GlcNAc(b1-2)[Fuc(a1-2)Gal(b1-4)GlcNAc(b1-4)]Man(a1-3)[Fuc(a1-2)Gal(b1-4)GlcNAc(b1-2)Man(a1-6)]Man(b1-4)GlcNAc(b1-4)GlcNAc
How it was run: as §1

[2] = molecular target: Fuc(a1-2)Gal(b1-4)GlcNAc(b1-6)GalNAc
How it was run: as §1

[3] = molecular target: Fuc(a1-2)Gal(b1-4)[Fuc(a1-3)]GlcNAc(b1-2)[Fuc(a1-2)Gal(b1-4)[Fuc(a1-3)]GlcNAc(b1-4)]Man(a1-3)[Fuc(a1-2)Gal(b1-4)[Fuc(a1-3)]GlcNAc(b1-2)Man(a1-6)]Man(b1-4)GlcNAc(b1-4)GlcNAc
How it was run: as §1

[4] = molecular target: Fuc(a1-2)[Gal(a1-3)]Gal(b1-4)GlcNAc
How it was run: as §1

[5] = molecular target: Fuc(a1-2)[Gal(a1-3)]Gal(b1-4)GlcNAc(b1-2)Man
How it was run: as §1

[6] = molecular target: Fuc(a1-2)[GalNAc(a1-3)]Gal(b1-3)GlcNAc
How it was run: as §1

[7] = molecular target: Fuc(a1-2)[GalNAc(a1-3)]Gal(b1-4)GlcNAc(b1-2)Man(a1-3)[Fuc(a1-2)[GalNAc(a1-3)]Gal(b1-4)GlcNAc(b1-2)Man(a1-6)]Man(b1-4)GlcNAc(b1-4)[Fuc(a1-6)]GlcNAc
How it was run: as §1

[8] = molecular target: Gal(a1-3)Gal(b1-3)GlcNAc(b1-6)GalNAc
How it was run: as §1

[9] = molecular target: Gal(a1-3)Gal(b1-4)GlcNAc(b1-3)GalNAc
How it was run: as §1

[10] = molecular target: Gal(b1-3)GlcNAc(b1-2)[Gal(b1-3)GlcNAc(b1-6)]Man(a1-6)[Gal(b1-3)GlcNAc(b1-2)Man(a1-3)]Man(b1-4)GlcNAc(b1-4)GlcNAc
How it was run: as §1

[11] = molecular target: Gal(b1-3)[Fuc(a1-4)]GlcNAc(b1-6)GalNAc
How it was run: as §1

Gal(b1-4)Glc6S = molecular target: Gal(b1-4)Glc6S
How it was run: as §1

[12] = molecular target: Gal(b1-4)GlcNAc(b1-3)Gal(b1-3)GalNAc
How it was run: as §1

[13] = molecular target: Gal(b1-4)GlcNAc(b1-3)Gal(b1-4)GlcNAc(b1-2)Man(a1-3)[Gal(b1-4)GlcNAc(b1-3)Gal(b1-4)GlcNAc(b1-2)Man(a1-6)]Man(b1-4)GlcNAc(b1-4)[Fuc(a1-6)]GlcNAc
How it was run: as §1

[14] = molecular target: Gal(b1-4)GlcNAc(b1-3)Gal(b1-4)GlcNAc(b1-3)Gal(b1-4)GlcNAc(b1-3)Gal(b1-4)GlcNAc(b1-2)Man(a1-3)[Gal(b1-4)GlcNAc(b1-3)Gal(b1-4)GlcNAc(b1-3)Gal(b1-4)GlcNAc(b1-3)Gal(b1-4)GlcNAc(b1-2)Man(a1-6)]Man(b1-4)GlcNAc(b1-4)[Fuc(a1-6)]GlcNAc
How it was run: as §1

[15] = molecular target: Gal(b1-4)GlcNAc(b1-6)[Gal(b1-4)GlcNAc(b1-3)]GalNAc
How it was run: as §1

Gal3S(b1-4)Glc6S = molecular target: Gal3S(b1-4)Glc6S
How it was run: as §1

Gal3S(b1-4)GlcNAc = molecular target: Gal3S(b1-4)GlcNAc
How it was run: as §1

GalNAc(b1-4)Gal(b1-4)Glc = molecular target: GalNAc(b1-4)Gal(b1-4)Glc
How it was run: as §1

[16] = molecular target: GalNAc(b1-4)GlcNAc(b1-2)Man(a1-3)[GalNAc(b1-4)GlcNAc(b1-2)Man(a1-6)]Man(b1-4)GlcNAc(b1-4)GlcNAc
How it was run: as §1

[17] = molecular target: GlcNAc(a1-6)Gal(b1-4)GlcNAc
How it was run: as §1

[18] = molecular target: GlcNAc(b1-3)Gal(b1-4)GlcNAc(b1-3)Gal(b1-4)GlcNAc(b1-2)Man(a1-3)[GlcNAc(b1-3)Gal(b1-4)GlcNAc(b1-3)Gal(b1-4)GlcNAc(b1-2)Man(a1-6)]Man(b1-4)GlcNAc(b1-4)[Fuc(a1-6)]GlcNAc
How it was run: as §1

[19] = molecular target: GlcNAc(b1-3)Gal(b1-4)GlcNAc(b1-3)Gal(b1-4)GlcNAc(b1-3)Gal(b1-4)GlcNAc(b1-2)Man(a1-3)[GlcNAc(b1-3)Gal(b1-4)GlcNAc(b1-3)Gal(b1-4)GlcNAc(b1-3)Gal(b1-4)GlcNAc(b1-2)Man(a1-6)]Man(b1-4)GlcNAc(b1-4)[Fuc(a1-6)]GlcNAc
How it was run: as §1

[20] = molecular target: Man(a1-2)Man(a1-2)Man(a1-6)[Man(a1-3)]Man
How it was run: as §1

[21] = molecular target: Man(a1-3)[Man(a1-6)]Man(b1-4)GlcNAc(b1-4)[Fuc(a1-6)]GlcNAc
How it was run: as §1

[22] = molecular target: Neu5Ac(a2-3)Gal(b1-3)GlcNAc(b1-3)GalNAc
How it was run: as §1

[23] = molecular target: Neu5Ac(a2-3)Gal(b1-4)GlcNAc(b1-2)[Neu5Ac(a2-3)Gal(b1-4)GlcNAc(b1-6)]Man(a1-6)[Neu5Ac(a2-3)Gal(b1-4)GlcNAc(b1-2)Man(a1-3)][GlcNAc(b1-4)]Man(b1-4)GlcNAc(b1-4)GlcNAc
How it was run: as §1

[24] = molecular target: Neu5Ac(a2-3)Gal(b1-4)GlcNAc(b1-3)Gal
How it was run: as §1

[25] = molecular target: Neu5Ac(a2-3)Gal(b1-4)GlcNAc(b1-3)Gal(b1-4)GlcNAc(b1-3)GalNAc
How it was run: as §1

[26] = molecular target: Neu5Ac(a2-3)Gal(b1-4)GlcNAc(b1-3)Gal(b1-4)[Fuc(a1-3)]GlcNAc
How it was run: as §1

[27] = molecular target: Neu5Ac(a2-3)Gal(b1-4)GlcNAc(b1-6)[Neu5Ac(a2-3)Gal(b1-3)]GalNAc
How it was run: as §1

[28] = molecular target: Neu5Ac(a2-3)Gal(b1-4)[Fuc(a1-3)]GlcNAc(b1-3)Gal(b1-4)GlcNAc
How it was run: as §1

[29] = molecular target: Neu5Ac(a2-3)Gal(b1-4)[Fuc(a1-3)]GlcNAc(b1-3)GalNAc
How it was run: as §1

[30] = molecular target: Neu5Ac(a2-3)Gal(b1-4)[Fuc(a1-3)]GlcNAc(b1-6)[Neu5Ac(a2-3)Gal(b1-3)]GalNAc
How it was run: as §1

[31] = molecular target: Neu5Ac(a2-6)Gal(b1-4)GlcNAc(b1-2)Man(a1-3)[Man(a1-6)]Man(b1-4)GlcNAc(b1-4)GlcNAc
How it was run: as §1

[32] = molecular target: Neu5Ac(a2-6)Gal(b1-4)GlcNAc(b1-2)Man(a1-3)[Neu5Ac(a2-6)Gal(b1-4)GlcNAc(b1-2)Man(a1-6)]Man(b1-4)GlcNAc(b1-4)GlcNAc
How it was run: as §1

[33] = molecular target: Neu5Ac(a2-6)Gal(b1-4)GlcNAc(b1-2)Man(a1-3)[Neu5Ac(a2-6)Gal(b1-4)GlcNAc(b1-2)Man(a1-6)]Man(b1-4)GlcNAc(b1-4)[Fuc(a1-6)]GlcNAc
How it was run: as §1

[34] = molecular target: Neu5Ac(a2-6)Gal(b1-4)GlcNAc(b1-3)Gal(b1-3)GlcNAc
How it was run: as §1

[35] = molecular target: Neu5Ac(a2-6)Gal(b1-4)GlcNAc(b1-3)Gal(b1-4)GlcNAc(b1-3)Gal(b1-4)GlcNAc(b1-2)Man(a1-3)[Neu5Ac(a2-6)Gal(b1-4)GlcNAc(b1-3)Gal(b1-4)GlcNAc(b1-3)Gal(b1-4)GlcNAc(b1-2)Man(a1-6)]GalNAc
How it was run: as §1

[36] = molecular target: Neu5Ac(a2-6)Gal(b1-4)GlcNAc(b1-3)Gal(b1-4)GlcNAc(b1-3)GalNAc
How it was run: as §1

[37] = molecular target: Neu5Ac(a2-6)Gal(b1-4)GlcNAc(b1-3)[Neu5Ac(a2-6)Gal(b1-4)GlcNAc(b1-6)]GalNAc
How it was run: as §1

[38] = molecular target: Neu5Ac(a2-8)Neu5Ac(a2-8)Neu5Ac(a2-3)[GalNAc(b1-4)]Gal(b1-4)Glc
How it was run: as §1

[39] = molecular target: Neu5Gc(b2-6)Gal(b1-4)GlcNAc
How it was run: as §1

B1: ERGIC1-EDTA (Homo sapiens), Q969X5 (protein)
chain: MKFLVNVALVFMVVYISYIYAAAHMHHHHHHDYDIPTTENLYFQGSEVVNELYVDDPDKDSGGKIDVSLNISLPNLHCELVGLDIQDEMGRHEVGHIDNSMKIPLNNGAGCRFEGQFSINKVPGNFHVSTHSATAQPQNPDMTHVIHKLSFGDTLQVQNIHGAFNALGGADRLTSNPLASHDYILKIVPTVYEDKSGKQRYSYQYTVANKEYVAYSHTGRIIPAIWFRYDLSPITVKYTE
- glycan array binding signal (z-score) (Fuc(a1-2)Gal(b1-4)Glc): -1.4
- glycan array binding signal (z-score) [1]: 2.88
- glycan array binding signal (z-score) [2]: 1.3
- glycan array binding signal (z-score) [3]: 1.07
- glycan array binding signal (z-score) [4]: -0.089
- glycan array binding signal (z-score) [5]: 0.546
- glycan array binding signal (z-score) [6]: 0.499
- glycan array binding signal (z-score) [7]: 2.25
- glycan array binding signal (z-score) [8]: 0.056
- glycan array binding signal (z-score) [9]: -0.034
- glycan array binding signal (z-score) [10]: 3.15
- glycan array binding signal (z-score) [11]: -0.044
- glycan array binding signal (z-score) (Gal(b1-4)Glc6S): -0.759
- glycan array binding signal (z-score) [12]: -1.26
- glycan array binding signal (z-score) [13]: 2.13
- glycan array binding signal (z-score) [14]: 2.23
- glycan array binding signal (z-score) [15]: -0.361
- glycan array binding signal (z-score) (Gal3S(b1-4)Glc6S): 0.151
- glycan array binding signal (z-score) (Gal3S(b1-4)GlcNAc): -0.117
- glycan array binding signal (z-score) (GalNAc(b1-4)Gal(b1-4)Glc): -0.531
- glycan array binding signal (z-score) [16]: 0.638
- glycan array binding signal (z-score) [17]: -0.295
- glycan array binding signal (z-score) [18]: 0.799
- glycan array binding signal (z-score) [19]: 2.52
- glycan array binding signal (z-score) [20]: -0.459
- glycan array binding signal (z-score) [21]: 2.1
- glycan array binding signal (z-score) [22]: 0.617
- glycan array binding signal (z-score) [23]: -0.63
- glycan array binding signal (z-score) [24]: -0.734
- glycan array binding signal (z-score) [25]: -0.406
- glycan array binding signal (z-score) [26]: -0.82
- glycan array binding signal (z-score) [27]: -0.285
- glycan array binding signal (z-score) [28]: 2.27
- glycan array binding signal (z-score) [29]: 3
- glycan array binding signal (z-score) [30]: 1.03
- glycan array binding signal (z-score) [31]: 1.69
- glycan array binding signal (z-score) [32]: -0.027
- glycan array binding signal (z-score) [33]: 2.07
- glycan array binding signal (z-score) [34]: 0.896
- glycan array binding signal (z-score) [35]: 2.02
- glycan array binding signal (z-score) [36]: 0.381
- glycan array binding signal (z-score) [37]: -1.06
- glycan array binding signal (z-score) [38]: 0.592
- glycan array binding signal (z-score) [39]: -0.624
